# Results taken from PubChem BioAssay AID1159580 (chemical genetic matrix, 2015).
# The campaign covered roughly 5,500 compounds. About 2,000 (36%) were called active. About 18% were inconclusive and are not listed. This is one part of the list. A number with no mark means an inactive call. Rule as the data show it: active = normalized growth mostly below about 0.91 (no sharp cut-off); inconclusive = no clear call, values can overlap the other calls; inactive = mostly above about 0.92.
# Experiment: chemical genetic growth profiling, strain panel (AID 1159580);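 also: tested at 20 µM; growth read once vehicle control cultures reached saturation at 30 °C; 1 = growth at the plate median or of vehicle wells; lower values mean less growth of the strain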
# Conditions: S. cerevisiae deletion strains, growth OD
structure (smiles),measurement,setting,value
CC(C)c1ccc(NCC(O)CSc2ccccc2)cc1 (stereo unspecified),normalized growth,"locus YAR019C, strain CDC15, hits give low values",0.956
same,normalized growth,"locus YBL105C, strain PKC1, hits give low values",0.957
same,normalized growth,"locus YBR135W, strain CKS1, hits give low values",0.952
same,normalized growth,"locus YBR136W, strain MEC1, hits give low values",0.952
same,normalized growth,"locus YBR160W, strain CDC28, hits give low values",0.966
same,normalized growth,"locus YDL017W, strain CDC7, hits give low values",0.969
same,normalized growth,"locus YDL028C, strain MPS1, hits give low values",0.955
same,normalized growth,"locus YDL101C, strain DUN1, hits give low values",0.951
same,normalized growth,"locus YDL108W, strain KIN28, hits give low values",0.943
same,normalized growth,"locus YDL132W, strain cdc53, hits give low values",0.948
same,normalized growth,"locus YDL214C, strain PRR2, hits give low values",0.808
same,normalized growth,"locus YDR052C, strain DBF4, hits give low values",0.974
same,normalized growth,"locus YDR054C, strain cdc34, hits give low values",0.947
same,normalized growth,"locus YDR226W, strain ADK1, hits give low values",0.983
same,normalized growth,"locus YDR477W, strain SNF1, hits give low values",0.805
same,normalized growth,"locus YER123W, strain YCK3, hits give low values",0.755
same,normalized growth,"locus YER133W, strain GLC7, hits give low values",0.796
same,normalized growth,"locus YFL009W, strain cdc4, hits give low values",0.952
same,normalized growth,"locus YFL029C, strain CAK1, hits give low values",0.952
same,normalized growth,"locus YFR003C, strain YPI1, hits give low values",0.959
same,normalized growth,"locus YFR019W, strain FAB1, hits give low values",0.928
same,normalized growth,"locus YFR028C, strain CDC14, hits give low values",0.957
same,normalized growth,"locus YGR040W, strain KSS1, hits give low values",0.801
same,normalized growth,"locus YGR052W, strain FMP48, hits give low values",0.717
same,normalized growth,"locus YGR092W, strain DBF2, hits give low values",0.696
same,normalized growth,"locus YHR030C, strain SLT2, hits give low values",0.655 (active)
same,normalized growth,"locus YHR079C, strain IRE1, hits give low values",0.7
same,normalized growth,"locus YHR082C, strain KSP1, hits give low values",0.733
same,normalized growth,"locus YHR205W, strain SCH9, hits give low values",0.756
same,normalized growth,"locus YIL147C, strain SLN1, hits give low values",0.952
same,normalized growth,"locus YJL095W, strain BCK1, hits give low values",0.708
same,normalized growth,"locus YJL128C, strain PBS2, hits give low values",0.968
same,normalized growth,"locus YJL157C, strain FAR1, hits give low values",0.845
same,normalized growth,"locus YJR016C, strain ILV3, hits give low values",0.962
same,normalized growth,"locus YJR066W, strain TOR1 (second series), hits give low values",0.819
same,normalized growth,"locus YJR066W, strain TOR1, hits give low values",0.786
same,normalized growth,"locus YKL048C, strain ELM1, hits give low values",0.731 (active)
same,normalized growth,"locus YKL067W, strain YNK1, hits give low values",0.834
same,normalized growth,"locus YKL101W, strain HSL1, hits give low values",0.746
same,normalized growth,"locus YKL193C, strain SDS22, hits give low values",0.944
same,normalized growth,"locus YKL203C, strain TOR2, hits give low values",0.814
same,normalized growth,"locus YLR113W, strain HOG1, hits give low values",0.405 (active)
same,normalized growth,"locus YLR133W, strain CKI1, hits give low values",0.843
same,normalized growth,"locus YLR403W, strain SFP1, hits give low values",0.842
same,normalized growth,"locus YML070W, strain DAK1, hits give low values",0.766
same,normalized growth,"locus YMR001C, strain CDC5, hits give low values",0.956
same,normalized growth,"locus YMR205C, strain PFK2 (second series), hits give low values",0.815
same,normalized growth,"locus YMR277W, strain FCP1, hits give low values",0.953
same,normalized growth,"locus YNL006W, strain LST8, hits give low values",0.962
same,normalized growth,"locus YNL020C, strain ARK1, hits give low values",0.812
same,normalized growth,"locus YNL161W, strain CBK1, hits give low values",0.963
same,normalized growth,"locus YNL183C, strain NPR1, hits give low values",0.64
same,normalized growth,"locus YNL207W, strain RIO2, hits give low values",0.951
same,normalized growth,"locus YNL222W, strain SSU72, hits give low values",0.953
same,normalized growth,"locus YNL307C, strain MCK1 (second series), hits give low values",0.802
same,normalized growth,"locus YOL078W, strain AVO1, hits give low values",0.958
same,normalized growth,"locus YOL136C, strain PFK27, hits give low values",0.781
same,normalized growth,"locus YOR061W, strain CKA2, hits give low values",0.856
same,normalized growth,"locus YOR119C, strain RIO1, hits give low values",0.761
same,normalized growth,"locus YOR231W, strain MKK1, hits give low values",0.634
same,normalized growth,"locus YOR329C, strain SCD5, hits give low values",0.964
same,normalized growth,"locus YPL031C, strain PHO85, hits give low values",0.74
same,normalized growth,"locus YPL153C, strain RAD53, hits give low values",0.741
same,normalized growth,"locus YPL204W, strain HRR25, hits give low values",0.696
same,normalized growth,"locus YPL209C, strain IPL1, hits give low values",0.964
same,normalized growth,"locus YPL256C, strain CLN2, hits give low values",0.621 (active)
same,normalized growth,"locus YPR025C, strain CCL1, hits give low values",0.957
same,normalized growth,"locus YPR106W, strain ISR1, hits give low values",0.94
same,normalized growth,"locus YPR111W, strain DBF20, hits give low values",0.936
same,normalized growth,"strain NNK1, hits give low values",0.913
same,normalized growth,"strain TSCII, hits give low values",0.954
